# Assay results published in PubChem BioAssay AID485297 (National Center for Advancing Translational Sciences (NCATS), 2010).
# The campaign covered roughly 320,000 compounds. About 9,100 (2.8%) were called active. A call without a number means that no potency is given here. Not shown: some 3% with an inconclusive outcome. Calls follow the shape of the dose curve; as a rule, active = well fitted activation curve with a large enough effect; inconclusive = small, poorly fitted or top-dose-only effect; inactive = no such curve, though single readings can be large or run the other way. For the sample, actives were picked, then their nearest neighbours and some compounds at random.
# Assay: qHTS Assay for Rab9 Promoter Activators; also: nearly all actives have a fitted effect of over 60% in size
# Details: Huh7 Rab9 promoter-luciferase reporter, luminescence, 24 h; series mostly up to 9.22 µM
# In short: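 Rab9 promoter-driven luciferase in stably transfected Huh7 cells; 1500 cells/well rested 2 h, exposed to compound in DMSO for 24 h at 37 °C, 5% CO2. Luminescence read 10 min after adding luciferase reagent at ambient temperature.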
# Potency is read from the fitted curve at half-maximal effect.
row,Structure (SMILES),Potency
1,O=C(/C=C/c1cnc2ccccc2n1)NC1CCCCCC1,3.16 µM (active)
2,O=C1C=C(c2cccc(Cl)c2)C[C@@H](c2ccc(F)cc2)C1,inactive
3,CCOC(=O)c1ccc(NC(=S)Nc2cc(C)cc(C)n2)cc1,inactive
4,Cc1cccc(-c2noc(CCC(=O)NC3CCCC3)n2)c1,inactive
5,Nc1ccc(-c2nnc(-c3ccccc3)o2)cc1,3.98 µM (active)
6,O=C(COc1ccccc1O)NC1CCCC1,inactive
7,CCCCN(CC(=O)Nc1cccc(S(=O)(=O)N2CCCC2)c1)Cc1nc2ccccc2c(=O)[nH]1,inactive
8,Cc1nc(C)c(C(=O)Nc2ccc(C)c(F)c2)o1,inactive
9,O=[N+]([O-])c1ccc(NC(=S)N2CCN(c3ccccn3)CC2)cc1,inactive
10,CCCCN(C(=O)C1CCC1)c1c(N)n(Cc2ccccc2)c(=O)[nH]c1=O,inactive
11,Cc1ccc(NC(=O)c2cccc(S(=O)(=O)N3CCCc4ccccc43)c2)nc1,inactive
12,O=C(Nc1nc2cc3c(cc2s1)OCCO3)c1cccc(S(=O)(=O)N2CCOCC2)c1,inactive
13,O=C(c1cc(-c2ccc(O)cc2)on1)N1CCCc2ccccc21,inactive
14,COc1cccc(OCCOc2cccc(/C=N/n3cnnc3)c2)c1,2.82 µM (active)
15,CCc1cccc(NC(=O)COC(=O)c2cc(=O)c3ccccc3o2)c1,inactive
16,CCc1c(C)nc2cc(C)[nH]n2c1=O,inactive

row,Structure (SMILES),Potency
1,CCSc1ccccc1C(=O)Nc1ccc2c(c1)OCO2,inactive
2,O=C(CN1C(=O)NC2(CCOc3ccccc32)C1=O)NCc1ccc(F)cc1 (configuration not stated),inactive
3,CCCCN(C(=O)C1=NN(c2cc(C)ccc2C)C(=O)CC1)c1c(N)n(CCC)c(=O)[nH]c1=O,inactive
4,Cc1ccc(C(=O)Nc2ccc(NC(=O)c3cccs3)cc2)c(C)c1,inactive
5,COc1ccc(/C=N/Nc2ccccc2C(=O)O)cc1,0.0891 µM (active)
6,CCOC(=O)c1c(NC(=O)CN2C(=O)NC3(CCC(C)CC3)C2=O)sc(C)c1CC (configuration not stated),inactive
7,COc1ccccc1-c1oc2ccccc2c1C#CCCCCO,inactive
8,CCC[C@H]1CCCC/C=C\CCCC(=O)OCCN1C(=O)OC(C)(C)C,inactive
9,Cc1cc(OCc2cc(C(=O)NCc3cc(C(C)C)no3)no2)cc(C)c1Cl,1 µM (active)
10,Clc1ccc(-c2ncc3ccccn23)c(Cl)c1,inactive
11,COc1ccc([C@H]2CC(=O)C=C(/C=C/c3ccccc3)C2)cc1,inactive
12,CCS(=O)(=O)Nc1cccc(-c2cc(-c3ccccc3)c3cc(C)ccc3n2)c1,inactive
13,CN(C)S(=O)(=O)c1cc(C(=O)Nc2ccn(C)n2)c(Cl)cc1Cl,inactive
14,COc1cccc(C2=CC(=O)C[C@H](c3ccc(F)cc3)C2)c1OC,inactive
15,Cc1ccc(-n2nc(C)c(C(=O)O)c2-n2cccc2)cc1,inactive
16,O=C(CSc1nnc(Nc2ccccc2F)s1)NC1CCCC1,inactive
